Experimental data: PubChem BioAssay AID743314 (Broad Institute, 2014)
Results with a measured potency or affinity are listed apart. Records with an inconclusive call do not appear. Calls of active or inactive are those of the source.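 How the source made its calls: active means fitted half-maximal concentration no higher than twice the top tested dose, in every repeat run; inconclusive means repeat runs disagree, poor fit, or flat partial inhibition; inactive means the rest.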

molecular target: Endoplasmic reticulum aminopeptidase 1 (Homo sapiens) (UniProt Q9NZ08); test: inhibition of human ERAP1 enzyme activity – biochemical, cherry-pick, set 2, plate reader, dose response (AID 743314); conditions: Recombinant ERAP1, Leu-AMC fluorescence, 60 min; series mostly up to 11 µM
Sequence (Q9NZ08 whole entry, looked up): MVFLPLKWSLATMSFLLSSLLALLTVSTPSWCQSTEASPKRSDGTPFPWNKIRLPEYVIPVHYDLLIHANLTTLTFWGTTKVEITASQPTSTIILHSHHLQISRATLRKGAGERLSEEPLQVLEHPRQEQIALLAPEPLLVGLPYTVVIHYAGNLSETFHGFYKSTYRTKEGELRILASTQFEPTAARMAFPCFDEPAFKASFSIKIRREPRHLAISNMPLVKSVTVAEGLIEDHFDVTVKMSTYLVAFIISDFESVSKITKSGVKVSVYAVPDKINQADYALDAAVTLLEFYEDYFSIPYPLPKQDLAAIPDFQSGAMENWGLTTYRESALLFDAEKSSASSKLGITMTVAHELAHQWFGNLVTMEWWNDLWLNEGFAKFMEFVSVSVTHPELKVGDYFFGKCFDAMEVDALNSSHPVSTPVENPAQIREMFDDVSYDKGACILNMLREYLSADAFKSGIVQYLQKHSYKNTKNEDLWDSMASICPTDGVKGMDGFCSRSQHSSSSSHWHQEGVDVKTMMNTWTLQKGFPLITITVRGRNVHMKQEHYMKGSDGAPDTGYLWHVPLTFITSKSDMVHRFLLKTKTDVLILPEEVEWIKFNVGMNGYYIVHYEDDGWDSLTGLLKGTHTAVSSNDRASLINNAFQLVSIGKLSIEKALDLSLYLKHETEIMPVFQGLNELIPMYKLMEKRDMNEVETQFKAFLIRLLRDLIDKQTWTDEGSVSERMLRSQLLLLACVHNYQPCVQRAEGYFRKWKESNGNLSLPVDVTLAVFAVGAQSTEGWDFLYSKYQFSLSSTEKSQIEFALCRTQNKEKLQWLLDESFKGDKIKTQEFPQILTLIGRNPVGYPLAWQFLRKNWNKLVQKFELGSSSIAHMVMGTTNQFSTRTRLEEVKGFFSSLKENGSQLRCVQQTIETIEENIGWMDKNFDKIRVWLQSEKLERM

Row | SMILES | outcome
1 | Cc1noc(C)c1NC(=O)N(C)C[C@H]1Oc2c(NC(=O)Nc3ccc(F)cc3)cccc2C(=O)N([C@H](C)CO)C[C@@H]1C | inactive
2 | CN1[C@H](C(=O)N2CCCCC2)[C@@H](CO)[C@@H]2Cn3c(ccc(/C=C/c4ccccc4)c3=O)[C@@H]21 | inactive
3 | CCOC(=O)c1[nH]c2ccc(Br)cc2c1NC(=O)CCN1CCOCC1 | inactive
4 | C[C@H](CO)N1C[C@H](C)[C@H](CN(C)C)Oc2c(NC(=O)Nc3ccc(C(F)(F)F)cc3)cccc2C1=O | inactive
5 | COc1ccc(S(=O)(=O)N[C@@H]2C=C[C@H](CC(=O)NCc3ccccc3F)O[C@@H]2CO)cc1 | inactive
6 | CCN1CCCC1CNS(=O)(=O)c1cccc(C(F)(F)F)c1 (stereo not given) | inactive
7 | O=C(CSc1nnc2ccc(-c3ccc(F)cc3)nn12)N1CCCC1 | inactive
8 | COCC(=O)N1CCC2(CC1)CN(Cc1ccccc1F)[C@H](CO)c1[nH]c3cc(OC)ccc3c12 | inactive
9 | C[C@H]1CCCCO[C@@H](CN(C)C)[C@@H](C)CN([C@@H](C)CO)C(=O)c2cc(NS(=O)(=O)c3ccc(Cl)cc3)ccc2O1 | inactive
10 | COc1ccc(CN(C)C[C@H]2OCCCC[C@H](C)Oc3ccc(NS(=O)(=O)c4cccs4)cc3C(=O)N([C@@H](C)CO)C[C@@H]2C)cc1 | inactive
11 | Cc1oc2c(c(C)cc3oc(=O)c(CC(=O)N[C@H](C(=O)O)C(C)C)c(C)c32)c1C | inactive
12 | C[C@@H]1CCCCO[C@H](CN(C)Cc2ccc(C(=O)O)cc2)[C@H](C)CN([C@@H](C)CO)C(=O)c2cc(NC(=O)Nc3ccc(C(F)(F)F)cc3)ccc2O1 | inactive
13 | C[C@@H]1CCCCO[C@H](CN(C)C)[C@H](C)CN([C@@H](C)CO)C(=O)c2cc(NS(=O)(=O)c3ccc(Cl)cc3)ccc2O1 | inactive
14 | COc1ccc2c3c([nH]c2c1)[C@H](CO)N(S(=O)(=O)c1cn(C)cn1)CC31CCN(CC2CCCCC2)CC1 | inactive
15 | COc1ccc(C(=O)NCc2nnc(SCCOc3ccccc3)n2C)cc1 | inactive
16 | CCCC(=O)Nc1ccc2c(c1)OC[C@@H](C)N(CC1CCOCC1)C[C@H](C)[C@@H](OC)CN(C)C2=O | inactive
17 | CC(=O)NC(CC(=O)NCCOc1ccccc1F)c1ccccc1 (stereo not given) | inactive
18 | O=C(O)c1ccccc1NS(=O)(=O)c1cccc(NS(=O)(=O)c2cc(Br)ccc2Br)c1 | inactive

Row | SMILES | outcome
19 | O=S(=O)(Nc1cccc(-c2cn3c(n2)SCC3)c1)c1ccccc1F | inactive
20 | COc1ccc(C(=O)NCc2nnc(SCC(=O)NC3CCCCC3)n2C)cc1 | inactive
21 | C[C@@H]1CCCCO[C@H](CN(C)C)[C@@H](C)CN([C@@H](C)CO)C(=O)c2cc(NS(=O)(=O)c3ccc(Cl)cc3)ccc2O1 | inactive
22 | CNC[C@H]1Oc2c(NC(=O)Nc3ccc(F)cc3)cccc2C(=O)N([C@@H](C)CO)C[C@@H]1C | inactive
23 | C[C@@H]1CN([C@@H](C)CO)C(=O)c2cc(NS(=O)(=O)c3ccc(Cl)cc3)ccc2O[C@@H](C)CCCCO[C@@H]1CN(C)C | inactive
24 | CNc1cncc(-c2cccc(C(=O)N(C)C)c2)n1 | inactive
25 | O=C(CN1CCN(S(=O)(=O)N2CCOCC2)CC1)Nc1ccc(Cl)c(Cl)c1 | inactive
26 | CCc1ccc(NS(=O)(=O)c2ccc(C)c(C(=O)N3CCOCC3)c2)cc1 | inactive
27 | CCCCCCc1c(C)c2ccc(OCC(=O)N[C@@H](Cc3ccccc3)C(=O)O)cc2oc1=O | inactive
28 | CCCC#Cc1ccc2c(c1)O[C@H](CN(C)Cc1ccncc1)[C@@H](C)CN([C@H](C)CO)S2(=O)=O | inactive
29 | O=C(NCCN1CCCC1)[C@H]1[C@H](CO)[C@H]2Cn3c(cccc3=O)[C@@H]1N2C(=O)NC1CCCC1 | inactive
30 | Cc1cc(C)n2nc(C(=O)N3CCN(c4ccc([N+](=O)[O-])cc4)CC3)nc2n1 | inactive
31 | C[C@@H]1CN([C@@H](C)CO)C(=O)c2cccc(NC(=O)c3cnccn3)c2O[C@H]1CN(C)Cc1ccc(Cl)c(Cl)c1 | inactive
32 | CCN(C(=O)COC(=O)c1cnc(C)cn1)C1CCS(=O)(=O)C1 (stereo not given) | inactive
33 | CS(=O)(=O)N(CC(=O)N1CCOCC1)c1cccc(Cl)c1 | inactive
34 | CCCNC(=O)N1C[C@@H](C)[C@@H](OC)CN(C)C(=O)c2cc(NS(=O)(=O)CC(F)(F)F)ccc2OC[C@@H]1C | inactive
35 | O=C(c1ccc(F)cc1)N1CC2(C1)[C@H](c1ccccc1)[C@@H](CO)N2Cc1ccccn1 | inactive
